In general, inhibition refers to the relative decrease from the control value, in per cent.

SMILES strings stand for the structures. Activity calls are given as the source filed them. No rule for the calls is given here.

This assay is described as follows: Brca1-Bard1 BiLC signal decrease – luminescence, single concentration, counter-screen for Mdm2/MdmX interaction inhibitor project, confirmation (AID 504668). The note with it: Brca1/Bard1 bimolecular luciferase complementation counterscreen, at 8 µM, stronger effect = higher value.
As to `COc1cccc(/C=N/Nc2ncnc(Cl)c2N)c1O`, the inhibition was 30.7% (active).
The result for `O=C1[C@H]2[C@@H](c3ccc(F)cc3)N3C(=O)N(c4ccc(Br)cc4)C(=O)[C@@]3(Cc3ccccc3)[C@H]2C(=O)N1C1CCCCC1` reads 26.6% (active).
Take `Oc1ccccc1/C=N/Nc1nccnc1Cl`: the inhibition is 30.8% (active).
The same measure for `COc1ccc(C(C)=O)cc1CSc1nnc(-c2ccc(Cl)cc2)n1-c1ccccc1`: 25.6% (active); for `O=C1Nc2cccnc2N(C(=O)CCl)c2ccccc21`: 31.2% (active).
The result for `CCSc1nsc(NC(=O)Nc2cccc(F)c2)n1` reads 26.2% (active).
The same measure for `CCCSc1nnc(NC(=O)Nc2ccc(F)cc2)s1`: 28.5% (active); for `O=C(Nc1cccc(Cl)c1)Nc1nnc(CSCCOc2ccc(Cl)cc2)s1`: 23% (active).
Regarding `Cc1cccn2c(=O)c3cc(C(=O)NCCN4CCOCC4)c(=N)n(Cc4ccc(F)cc4)c3nc12`, the inhibition was 34.8% (active).
For `CC(C)[C@@H]1CC[C@@H](C)C[C@H]1OC(=O)C[n+]1cc(-c2ccc(Cl)cc2)n2c1CCCCC2`, the inhibition is 28.7% (active).
The result for `CC1(C)Cc2ccccc2C2=NNC(=O)C2=N1` reads 29.2% (active).
The same measure for `CC(=O)Nc1nc(C)c(-c2csc(Nc3ccc(S(N)(=O)=O)cc3)n2)s1`: 31.7% (active).
The result for `COc1ccc(C(=O)C(CCCCC(CN(C)C)C(=O)c2ccc(OC)cc2)CN(C)C)cc1` (centres undefined) reads 30.7% (active); that for `O=C(CCCN1C(=O)/C(=C/c2ccccc2)SC1=S)Nc1ccccc1O`, 29.9% (active); that for `O=C(Nc1ccccc1)C1=C[C@@H](C2CCCCC2)C[C@@H](OCc2ccc(CO)cc2)O1`, 24.1% (active).
In the case of `CCCCNc1c(-c2ccc(OC)c(SC3CCCCC3)c2)nc2ccc(C)cn12`, the inhibition was 28.6% (active).
The result for `Cc1ccc(C(c2cc(Cl)c3cccnc3c2O)N2CCN(C)CC2)cc1` (centres undefined) reads 32.5% (active).
The result for `Cc1ccc2[nH]c(C(=O)N/N=C/c3ccccc3O)c(C)c2c1` reads 25.3% (active); that for `Cc1nc(/N=C(\N)NC(=O)NC2CCCCC2)nc2ccccc12`, 34.4% (active); that for `Cc1ccc(NC(=O)c2ccccc2NS(=O)(=O)c2ccc(F)cc2)cc1S(=O)(=O)N1CCCCC1`, 28.2% (active).
The result for `O=C(CCCN1C(=O)/C(=C\c2ccccc2)SC1=S)Nc1ccccc1O` reads 30.3% (active); that for `C[C@@H](NC(=O)OC(C)(C)C)c1nnc(S(=O)(=O)Cc2ccccc2)o1`, 24.9% (active); that for `COc1ccc(O)c(/C=N/NC(=O)c2ccc(CSc3nc(C)cc(C)n3)cc2)c1`, 30.7% (active).
Regarding `CC(=O)/C(C#N)=C1\NC(=O)C(Cc2ccc(C)c(C)c2)S1` (centres undefined), the inhibition is 32.1% (active).
The same measure for `O=C(NNC(=O)c1ccccc1OCc1ccccc1)c1ccccc1O`: 34.8% (active); for `CC(=O)Oc1c(-c2ccc(Br)o2)oc2ccccc2c1=O`: 29.9% (active); for `COc1ccc(OC)c2[nH]c(C(=O)N/N=C/c3ccccc3O)cc12`: 32.5% (active).
As for `O=C(N/N=C/c1cc(Br)cc(Br)c1O)c1cccc(N2CCCC2=O)c1`, the inhibition is 26.3% (active).
The result for `C=C(C(=O)c1ccccc1)C(C)CC(=O)c1ccccc1` (centres undefined) reads 32.4% (active).
The same measure for `Cc1ccc(C(=O)N/N=C/c2c(O)ccc3ccccc23)cn1`: 26.6% (active); for `CCCC(O)(CCC)C(=O)NN(C(=O)CCl)c1cccc(C)c1`: 23.7% (active); for `CC(=O)c1c(C)[nH]c(C(=O)N2CCN(c3cc(Cl)ccc3C)CC2)c1C`: 34% (active).
The same measure for `Oc1ccc(CNc2ccc(F)cc2)c2cccnc12`: 36% (active); for `N/C(=N\NC(=O)c1sccc1OCc1ccc(Cl)cc1Cl)c1ccccn1`: 35.1% (active); for `CC(=O)Nc1nc(C)c(-c2csc(Nc3cccc([N+](=O)[O-])c3)n2)s1`: 35.6% (active).
Take `CCOC(=O)CSC1=NC(=O)/C(=C/c2ccc(OC)cc2)S1`: the inhibition was 32.1% (active).
The result for `Cc1cccc(/C=N/NC(=O)Cc2ccc(Cl)cc2)c1O` reads 29.9% (active).
The same measure for `O=C(C#Cc1ccccc1)Nc1cccc(F)c1`: 30.5% (active).
The same measure for `NC(N)=N/N=C/c1ccc(OCc2ccccc2Cl)cc1`: 32.5% (active).

The values are drawn from PubChem BioAssay.
